PubChem BioAssay
Several values for one entry are separate records, joined by “and”; a condition that tells them apart may be missing. Identical values can stand only once. Activity calls are given as the source filed them.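 The calls were made as follows, unless noted: active = thallium flux through the channel raised or lowered by more than 3 SD from vehicle-only wells, actives on both sides; inactive = the rest.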

How the values were obtained:
[1] = test system: Hepatitis C virus NS3 helicase; assay: HCV NS3 helicase inhibitors, primary screen, biochemical, fluorescence polarization, NIH Clinical Collection (AID 743270; call rule not given here); conditions: NS3 helicase binding to Cy5-dT15 DNA, stronger effect = higher value, concentration not given here
[2] = biological target: Single-stranded DNA-binding protein (Escherichia coli (strain K12)) (UniProt P0AGE0); assay: E. coli SSB displacement from DNA, counter-screen for HCV NS3 helicase inhibitor project, biochemical, fluorescence polarization, NIH Clinical Collection (AID 743271; in the data active = inhibition above about 28%); conditions: stronger effect = higher value, concentration not given here
[3] = fluorescence interference in NS3h assay format, artefact control for HCV NS3 helicase inhibitor project, biochemical, NIH Clinical Collection (AID 743272; call rule not given here;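 also: HCV NS3 helicase with a Cy5 labelled single stranded DNA probe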); conditions: fluorescence interference counterscreen, stronger effect = lower value
[4] = stimulators of nuclear beta-catenin in C2C12, primary screen, imaging, WNT3A-conditioned medium, mouse C2C12, NPC library (AID 1117326; in the data active = nuclear beta-catenin stimulation mostly above about 4.2%, no sharp cut-off; inactive = mostly below about 10%); conditions: stronger effect = higher value
[5] = stimulators of insulin release from INS-1E, primary screen, cell-based, 5 mM glucose, NPC library (AID 1117329;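 active = compound raises insulin release from rat beta cells at 5 mM glucose, no numeric limit stated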); conditions: rat INS-1E insulin secretion, at 10 µM, stronger effect = higher value
[6] = growth inhibition of GSK3B-pretreated HCT116 cells – cell-based, CellTiter-Glo, 0.2 to 20 µM (AID 1117336;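 active = compounds lowering colon cancer cell viability after pretreatment blocking the GSK3B kinase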); conditions: HCT116 viability after GSK3B inhibitor, at 20 µM, stronger effect = higher value
[7] = inhibition of endothelial tube formation, primary screen, imaging, VEGF stimulated, CD31 staining, tube area, NPC library (AID 1117340;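 active = compound that reduces growth-factor-driven endothelial tube area in a mixed cell culture, no cutoff stated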); conditions: VEGF-stimulated ADSC/ECFC co-culture, at 10 µM, stronger effect = higher value
[8] = glucagon-like peptide 1 release enhancers, primary assay, NCI-H716 cell line, NPC library (AID 1117341;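 active = compound raises GLP1 secretion from the human gut endocrine cells, with no numeric limit stated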); conditions: NCI-H716 cells, at 10 µM, stronger effect = higher value
[9] = HCT116 colon cancer cell growth inhibition, primary screen, CellTiter-Glo luminescence, NPC library (AID 1117342;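 active = compounds that lower survival of HCT116 colon cancer cells in the luminescence readout, no numeric limit stated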); conditions: at 20 µM (top of the series)
[10] = CellTiter-Glo luminescent readout of SW480 viability loss, NPC library primary (AID 1117343;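 active = compounds that lower viability of the colon cancer cells in the luminescence readout, with no numeric limit stated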); conditions: CellTiter-Glo luminescence; at 20 µM (top of the series)
[11] = decreased DLD-1 cellular survival, CellTiter-Glo luminescent readout, NPC compound collection, primary HTS (AID 1117346;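 active = compounds that lower survival of DLD-1 colon cancer cells in the luminescence readout, no cutoff given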); conditions: DLD-1 viability, CellTiter-Glo luminescence; at 20 µM (top of the series)
[12] = biological target: 6-phosphogluconate dehydrogenase, decarboxylating (Homo sapiens) (UniProt P52209); assay: 6PGD enzyme inhibitors, primary screen, biochemical, human, recombinant enzyme, NADPH absorbance (AID 1159550;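 active = at least 20% inhibition of 6-phosphogluconate dehydrogenase activity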); conditions: recombinant 6PGD, NADPH absorbance 341 nm; at 10 µM; stronger effect = higher value
Chain of 6-phosphogluconate dehydrogenase, decarboxylating (Homo sapiens) (P52209 whole entry, looked up): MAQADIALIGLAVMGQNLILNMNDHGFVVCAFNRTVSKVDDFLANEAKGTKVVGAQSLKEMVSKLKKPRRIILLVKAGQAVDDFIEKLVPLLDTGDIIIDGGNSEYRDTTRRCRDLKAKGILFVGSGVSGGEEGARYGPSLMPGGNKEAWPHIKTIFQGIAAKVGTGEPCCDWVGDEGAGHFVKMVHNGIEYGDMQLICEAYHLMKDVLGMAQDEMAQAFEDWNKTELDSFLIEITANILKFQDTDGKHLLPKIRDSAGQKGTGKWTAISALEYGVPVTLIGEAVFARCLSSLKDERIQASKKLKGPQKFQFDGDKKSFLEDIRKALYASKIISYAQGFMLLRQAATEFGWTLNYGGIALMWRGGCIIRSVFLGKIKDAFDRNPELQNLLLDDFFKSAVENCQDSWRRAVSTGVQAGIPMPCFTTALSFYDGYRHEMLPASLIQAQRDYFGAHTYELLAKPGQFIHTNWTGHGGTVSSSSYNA

[13] = differential killing of epithelial or mesenchymal cells, primary screen, imaging, PC-3E GFP, TEM4-18 mCherry, co-culture (AID 1345086;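 active = compounds killing one labelled cell type while sparing the other, by normalised counts and ratio limits, not self-fluorescent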;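 as to all read-outs here: cells exposed to compound for 72 h before imaging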;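 as to red/green cell ratio (normalised): normalised mesenchymal count divided by normalised epithelial count so high means epithelial killing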); conditions: imaging cell counts, at 1 µM; for red/green cell ratio (normalised): actives lie on both sides, counts scaled to control wells, 1 = unselective
[14] = survival rescue of mitochondrial mutant cells in low glucose, primary screen, MELAS cybrids, Rieske KO mouse fibroblasts, CellTiter-Glo (AID 1508586;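 active = mean z-score across replicates of 1.96 or higher in either the MELAS or the Rieske mutant cell line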;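 also: z relative to plate mean and SD of compound and empty wells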)
[15] = biological target: NAD(+) hydrolase SARM1 (Homo sapiens) (UniProt Q6SZW1); assay: SARM1 TIR NADase inhibitors, cell lysate, NAD-Glo luminescence (AID 1508614;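 active = compound whose remaining NAD level is above about 45 nM, limit read from the data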;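 also: higher remaining NAD means stronger inhibition of SARM1 NADase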); conditions: SAM-TIR HEK293T lysate NADase, at 1 µM, stronger effect = higher value
Chain of NAD(+) hydrolase SARM1 (Homo sapiens) (Q6SZW1 whole entry, looked up, the tested form may be a part): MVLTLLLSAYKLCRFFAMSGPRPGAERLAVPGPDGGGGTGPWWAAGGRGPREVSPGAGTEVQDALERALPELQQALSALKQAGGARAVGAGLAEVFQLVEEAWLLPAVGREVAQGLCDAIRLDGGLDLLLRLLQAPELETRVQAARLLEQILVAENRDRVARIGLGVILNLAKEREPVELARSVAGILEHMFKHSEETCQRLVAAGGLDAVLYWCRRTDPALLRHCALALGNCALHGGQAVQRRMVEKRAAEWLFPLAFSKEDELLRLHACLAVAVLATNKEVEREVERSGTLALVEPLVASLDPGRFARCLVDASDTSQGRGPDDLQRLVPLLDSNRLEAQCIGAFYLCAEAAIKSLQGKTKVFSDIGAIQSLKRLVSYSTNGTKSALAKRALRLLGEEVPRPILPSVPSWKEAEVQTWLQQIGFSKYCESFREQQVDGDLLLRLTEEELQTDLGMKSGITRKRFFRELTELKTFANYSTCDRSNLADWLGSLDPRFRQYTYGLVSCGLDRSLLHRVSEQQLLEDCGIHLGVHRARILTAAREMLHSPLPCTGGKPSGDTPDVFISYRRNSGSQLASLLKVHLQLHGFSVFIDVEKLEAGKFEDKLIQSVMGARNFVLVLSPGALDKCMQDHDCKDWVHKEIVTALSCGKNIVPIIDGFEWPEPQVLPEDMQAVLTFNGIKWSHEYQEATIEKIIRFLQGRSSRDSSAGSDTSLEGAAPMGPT

[16] = biological target: Mitogen-activated protein kinase 7 (Homo sapiens) (UniProt Q13164); assay: ERK5 transactivation activators in reporter cells, primary screen, cell-based, HTS (AID 1508626;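 active = luciferase signal above three times the same-plate solvent-only control wells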;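 also: luciferase driven by Gal4-ERK5 fusion binding five Gal4 sites before minimal TATA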); conditions: HeLa Gal4-ERK5 transactivation, 18 h, at 5 µM, stronger effect = higher value
Chain of Mitogen-activated protein kinase 7 (Homo sapiens) (Q13164 whole entry, looked up, the tested form may be a part): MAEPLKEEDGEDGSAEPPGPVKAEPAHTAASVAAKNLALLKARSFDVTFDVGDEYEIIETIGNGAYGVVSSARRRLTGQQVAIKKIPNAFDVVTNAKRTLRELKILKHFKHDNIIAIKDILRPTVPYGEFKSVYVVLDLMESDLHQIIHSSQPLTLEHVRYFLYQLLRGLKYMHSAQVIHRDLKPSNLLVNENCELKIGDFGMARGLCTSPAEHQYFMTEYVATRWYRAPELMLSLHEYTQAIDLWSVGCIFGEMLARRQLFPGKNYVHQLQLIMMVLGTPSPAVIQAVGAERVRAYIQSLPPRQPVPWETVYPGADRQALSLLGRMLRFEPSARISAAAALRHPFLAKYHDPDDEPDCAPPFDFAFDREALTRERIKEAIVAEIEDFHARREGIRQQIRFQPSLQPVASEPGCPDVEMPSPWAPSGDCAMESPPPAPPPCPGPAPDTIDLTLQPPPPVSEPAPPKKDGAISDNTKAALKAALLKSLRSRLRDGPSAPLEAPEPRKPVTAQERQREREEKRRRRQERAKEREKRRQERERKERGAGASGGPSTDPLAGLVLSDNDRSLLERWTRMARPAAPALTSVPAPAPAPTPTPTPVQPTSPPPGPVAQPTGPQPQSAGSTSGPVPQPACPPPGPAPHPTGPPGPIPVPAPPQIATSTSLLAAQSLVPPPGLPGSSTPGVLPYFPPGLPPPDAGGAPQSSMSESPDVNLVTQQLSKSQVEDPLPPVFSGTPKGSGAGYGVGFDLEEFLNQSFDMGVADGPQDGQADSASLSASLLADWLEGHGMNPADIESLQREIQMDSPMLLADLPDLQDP

F380Y = assay: modulators of BK channel variants, profiling panel, selectivity assay, cell-based, U2OS BacMam, thallium flux, beta subunits (AID 1259406); conditions: at 30 µM;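 also: initial slope of Thallos dye fluorescence rise after thallium is added; log ratio against the mean of 0.3% DMSO vehicle wells on the same plate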
F380Y/beta2Delta = assay: as above; conditions: at 30 µM
[17] = biological target: Calcium-activated potassium channel subunit alpha-1 (Homo sapiens) + Leucine-rich repeat-containing protein 26 (Homo sapiens) (UniProt Q12791+Q2I0M4); assay: as above; conditions: F380Y/Slo1WT/gamma1, at 30 µM
Chain of Calcium-activated potassium channel subunit alpha-1 (Homo sapiens) + Leucine-rich repeat-containing protein 26 (Homo sapiens) (Q2I0M4 whole entry, looked up, one chain of several): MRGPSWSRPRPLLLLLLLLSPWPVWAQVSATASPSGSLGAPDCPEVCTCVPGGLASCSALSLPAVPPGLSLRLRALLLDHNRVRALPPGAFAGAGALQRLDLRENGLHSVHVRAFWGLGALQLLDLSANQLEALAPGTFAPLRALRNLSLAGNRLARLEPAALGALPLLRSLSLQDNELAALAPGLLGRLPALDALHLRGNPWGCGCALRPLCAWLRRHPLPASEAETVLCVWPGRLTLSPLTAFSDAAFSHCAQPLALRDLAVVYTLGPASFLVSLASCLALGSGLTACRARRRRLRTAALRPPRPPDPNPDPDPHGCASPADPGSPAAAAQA

[18] = sensitizers of A549 cells to miR-34 induction, primary screen, imaging, A549 dox-inducible miR-34, nuclei and caspase counts (AID 1347080;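 active = compounds whose cell count with miR-34 switched on is under 0.7 times the count with it off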); conditions: A549 miR-34 inducible, Hoechst nuclei count, 48 h
[19] = measured here: epithelial PC-3E GFP cell survival
[20] = measured here: mesenchymal TEM4-18 mCherry cell survival
[21] = MELAS cybrid survival, CellTiter-Glo 48 h, stronger effect = higher value
[22] = Rieske KO mouse fibroblast survival, CellTiter-Glo 72 h
[23] = measured here: relative caspase fold change +Dox/-Dox

CCCNC(=O)NS(=O)(=O)c1ccc(Cl)cc1
1.29: normalised cell number [13, 20]
active: luciferase signal [16] 276 AU
-0.188 and -0.232: z-score [14, 22]
inactive: inhibition [1] -2.27% | inhibition [2] 1.05% | fluorescence ratio [3] 0.96 | nuclear beta-catenin stimulation ([4]; at 10 µM) 4.6% | insulin secretion stimulation [5] 1.5% | viability decrease [6] 4.6% | tube area decrease [7] -1.2% | GLP1 secretion stimulation [8] 6.4% | inhibition of viability [9] 2.7% | viability decrease (inhibition) [10] -4.3% | viability decrease (inhibition) [11] -8.8% | inhibition [12] 14.6% | red/green cell ratio (normalised) [13] 1.2 | z-score [14, 21] -0.244 and -0.535 | remaining NAD [15] 10 nM | log fold change Tl+ flux (F380Y) -0.0312 | log fold change Tl+ flux (F380Y/beta2Delta) -0.00553 | log fold change Tl+ flux [17] -0.0083
8.3%: nuclear beta-catenin stimulation ([4]; stimulation, at 2 µM)
1.08: normalised cell number [13, 19]

c1ccc2c(c1)CCCC2C1=NCCN1 (stereo not given)
-0.176 and -0.558: z-score [14, 22]
1.36: normalised cell number [13, 20]
-0.1%: nuclear beta-catenin stimulation ([4]; stimulation, at 2 µM)
1.03: normalised cell number [13, 19]
inactive: inhibition [1] -4.09% | inhibition [2] -0.48% | fluorescence ratio [3] 0.93 | nuclear beta-catenin stimulation ([4]; at 10 µM) 4.7% | insulin secretion stimulation [5] -0.4% | viability decrease [6] -30.2% | tube area decrease [7] -9.5% | GLP1 secretion stimulation [8] 0.9% | inhibition of viability [9] 0.6% | viability decrease (inhibition) [10] 11.2% | viability decrease (inhibition) [11] -6.9% | inhibition [12] 19.3% | red/green cell ratio (normalised) [13] 1.32 | z-score [14, 21] -0.281 and -0.833 | remaining NAD [15] 10 nM | luciferase signal [16] 44 AU | log fold change Tl+ flux (F380Y) -0.0277 | log fold change Tl+ flux (F380Y/beta2Delta) -0.0151 | log fold change Tl+ flux [17] 0.0123

CN(C)CCCN1c2ccccc2CCc2ccccc21
1.07: normalised cell number [13, 19]
inactive: nuclear beta-catenin stimulation ([4]; at 10 µM) 0.8% | insulin secretion stimulation [5] 5.55% | tube area decrease [7] 0.8% | GLP1 secretion stimulation [8] 10% | inhibition of viability [9] 36.7% | viability decrease (inhibition) [11] -1.6% | inhibition [12] 2.5% | red/green cell ratio (normalised) [13] 1.07 | z-score [14, 21] -0.849 and -0.557 | remaining NAD [15] 10 nM | luciferase signal [16] 44 AU | log fold change Tl+ flux [17] 0.0488
-0.2%: nuclear beta-catenin stimulation ([4]; stimulation, at 2 µM)
active: viability decrease [6] 57.9% | viability decrease (inhibition) [10] 70.5% | log fold change Tl+ flux (F380Y) 0.14 | log fold change Tl+ flux (F380Y/beta2Delta) 0.118
1.14: normalised cell number [13, 20]
0.136 and -0.674: z-score [14, 22]

CCCCC1=NC2(CCCC2)C(=O)N1Cc1ccc(-c2ccccc2-c2nn[nH]n2)cc1
1.55 and 6.32: fold change [18, 23]
-0.504: z-score [14, 22]
7550 and 13800: cell count ([18]; measured here: total cells without miR-34 induction)
7090 and 11900: cell count ([18]; measured here: total cells with miR-34 induction, stronger effect = lower value)
1.18: normalised cell number [13, 20]
0.1%: nuclear beta-catenin stimulation ([4]; stimulation, at 2 µM)
inactive: inhibition [1] -3.56% | inhibition [2] 3.75% | fluorescence ratio [3] 1.03 | nuclear beta-catenin stimulation ([4]; at 10 µM) 1.9% | insulin secretion stimulation [5] 1.8% | viability decrease [6] -43% | tube area decrease [7] -17.7% | GLP1 secretion stimulation [8] -0.1% | inhibition of viability [9] -0.43% | viability decrease (inhibition) [10] -11.7% | viability decrease (inhibition) [11] -12.4% | inhibition [12] -3.55% | red/green cell ratio (normalised) [13] 1.43 | fold change ([18]; stronger effect = lower value, cell number ratio, induced over uninduced) 0.939 and 0.866 | z-score [14, 21] -0.829 | remaining NAD [15] 10 nM | luciferase signal [16] 56 AU | log fold change Tl+ flux (F380Y) 0.0685 | log fold change Tl+ flux (F380Y/beta2Delta) 0.0508 | log fold change Tl+ flux [17] -0.00804
0.82: normalised cell number [13, 19]

O=C(CCCN1CC=C(n2c(=O)[nH]c3ccccc32)CC1)c1ccc(F)cc1
-0.119 and 0.175: z-score [14, 22]
inactive: inhibition [1] -5.15% | inhibition [2] -0.1% | fluorescence ratio [3] 1 | nuclear beta-catenin stimulation ([4]; at 10 µM) 1% | insulin secretion stimulation [5] 2.7% | viability decrease [6] -5.9% | tube area decrease [7] 16.2% | GLP1 secretion stimulation [8] -0.5% | inhibition of viability [9] 28.5% | viability decrease (inhibition) [10] 10.4% | viability decrease (inhibition) [11] 3.7% | inhibition [12] 12.8% | red/green cell ratio (normalised) [13] 0.96 | z-score [14, 21] -0.163 and 0.567 | remaining NAD [15] 10 nM | luciferase signal [16] 68 AU | log fold change Tl+ flux (F380Y) 0.0359 | log fold change Tl+ flux (F380Y/beta2Delta) 0.058 | log fold change Tl+ flux [17] -0.0307
0.94: normalised cell number [13, 19]
0.9: normalised cell number [13, 20]
0.3%: nuclear beta-catenin stimulation ([4]; stimulation, at 2 µM)

C[C@H](CS)C(=O)N1CCC[C@H]1C(=O)O
-0.06 and -1.18: z-score [14, 22]
1.01: normalised cell number [13, 19]
inactive: nuclear beta-catenin stimulation ([4]; at 10 µM) 0.8% | insulin secretion stimulation [5] -2.3% | viability decrease [6] -11.6% | tube area decrease [7] 12.5% | GLP1 secretion stimulation [8] 2.3% | inhibition of viability [9] -2.6% | viability decrease (inhibition) [10] 27.6% | viability decrease (inhibition) [11] -2.15% | inhibition [12] -3.72% | red/green cell ratio (normalised) [13] 1.1 | z-score [14, 21] -0.272 and -0.072 | remaining NAD [15] 10 nM | luciferase signal [16] 52 AU | log fold change Tl+ flux (F380Y) -0.0244 | log fold change Tl+ flux (F380Y/beta2Delta) 0.00669 | log fold change Tl+ flux [17] 0.0254
0.9%: nuclear beta-catenin stimulation ([4]; stimulation, at 2 µM)
1.1: normalised cell number [13, 20]

CCOC(=O)[C@H](CCc1ccccc1)N[C@@H](C)C(=O)N1Cc2ccccc2C[C@H]1C(=O)O
inactive: inhibition [1] -8.64% | inhibition [2] -0.48% | fluorescence ratio [3] 1.04 | nuclear beta-catenin stimulation ([4]; at 10 µM) 2.5% | insulin secretion stimulation [5] 0.7% | viability decrease [6] -30.1% | tube area decrease [7] -10% | GLP1 secretion stimulation [8] 2.9% | inhibition of viability [9] 3.6% | viability decrease (inhibition) [10] 28.5% | viability decrease (inhibition) [11] 6% | inhibition [12] -10.1% | red/green cell ratio (normalised) [13] 0.95 | z-score [14, 21] 0.64 and 0.208 | remaining NAD [15] 10 nM | luciferase signal [16] 64 AU | log fold change Tl+ flux (F380Y) 0.032 | log fold change Tl+ flux (F380Y/beta2Delta) 0.0255 | log fold change Tl+ flux [17] 0.0143
-0.486 and -0.81: z-score [14, 22]
0.3%: nuclear beta-catenin stimulation ([4]; stimulation, at 2 µM)
1.45 and 1.07 and 4.39: fold change [18, 23]
1.12: normalised cell number [13, 20]
1.17: normalised cell number [13, 19]
